Results as given in PubChem BioAssay.
The source made the active and inactive calls. Unless noted, how the calls were made is not given here.

How the values were obtained:
[1] = test system: XIP peptide (Xip251-270) binding; test: small-molecule binders of XIP peptide, primary screen, biochemical, small-molecule microarray, fluorescence 635/667 nm, 0.1 µg/mL protein (AID 1182); details: fluorescent protein binding, 635 nm, higher = more signal, called active from +8 up or from −8 down
[2] = test system: XIP peptide (Xip251-270); test: small-molecule binders of XIP peptide, primary screen, biochemical, small-molecule microarray, fluorescence 635/667 nm, 0.5 µg/mL protein (AID 1183); details: small-molecule microarray binding, fluorescence 635 nm; higher = more signal
[3] = Plasmodium falciparum growth inhibition, primary screen, strain 3D7, DAPI fluorescence, 100 nL (AID 1184);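 further: parasites grown inside human red blood cells in medium with human serum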; details: P. falciparum 3D7 growth, 3 d, higher = more signal
[4] = biological target: Homeobox protein Hox-A13 (Mus musculus) (UniProt Q62424); test: inhibitors of HoxA13-DNA binding, primary screen, biochemical, fluorescence polarization, labeled oligonucleotide (AID 1185); details: 15 min, higher = more signal, called active from +8 up or from −8 down
Chain of Homeobox protein Hox-A13 (Mus musculus) (Q62424 whole entry, looked up): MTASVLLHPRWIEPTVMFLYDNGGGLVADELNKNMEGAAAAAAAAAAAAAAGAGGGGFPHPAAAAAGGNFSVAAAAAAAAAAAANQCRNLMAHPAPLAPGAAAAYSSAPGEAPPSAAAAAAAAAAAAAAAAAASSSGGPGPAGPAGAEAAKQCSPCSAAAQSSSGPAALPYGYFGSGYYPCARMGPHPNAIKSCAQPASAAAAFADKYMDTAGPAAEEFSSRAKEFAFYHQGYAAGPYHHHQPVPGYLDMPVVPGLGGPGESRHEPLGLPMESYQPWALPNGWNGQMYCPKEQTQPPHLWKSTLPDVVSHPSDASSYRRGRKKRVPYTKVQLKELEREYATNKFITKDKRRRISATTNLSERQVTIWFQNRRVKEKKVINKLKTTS

[5] = inhibitors of hydroxyurea-induced Chk1 phosphorylation, primary screen, imaging, HeLa, phospho-Chk1 antibody, percent positive cells (AID 1186); details: hydroxyurea-induced phospho-Chk1 immunofluorescence imaging, higher = more signal
[6] = inhibitors of hydroxyurea-induced Chk1 phosphorylation, primary screen, imaging, HeLa, phospho-Chk1 nuclear intensity (AID 1187); details: hydroxyurea-induced phospho-Chk1 immunofluorescence imaging, higher = more signal

| Structure (SMILES) | composite z-score [1] | composite z-score [2] | z-score [3] | z-score [4] | z-score [5] | z-score [6] |
| --- | --- | --- | --- | --- | --- | --- |
| COc1ccc([Si](C)(C)[C@H]2[C@H](CCO)O[C@@]3(C(=O)N(Cc4cccc(N5CCOC5=O)c4)c4ccccc43)[C@@H]2C)cc1 | 0.154 (inactive) | 0.687 | -2.79 | -4.21 (inactive) | -1.12 (inactive) | -0.5 (inactive) |
| COc1ccc(C#Cc2ccc3c(c2)[C@]2(C(=O)N3)[C@H](C(N)=O)[C@H]3C(=O)O[C@H](c4ccccc4)[C@H](c4ccccc4)N3[C@@H]2c2ccc(O)cc2)cc1 | 1.13 (inactive) | 0.712 | 0.0021 | -0.559 (inactive) | -0.607 (inactive) | -0.861 (inactive) |
| Cc1ccc(S[C@]2(C(=O)O)CC(=O)N(C3CCCCC3)[C@@H]2c2ccc(CO)cc2)cc1 | 1.15 (inactive) | 0.929 | 0.756 | -3.31 (inactive) | -0.643 (inactive) | -0.583 (inactive) |
| NC(=O)[C@H]1[C@@H]2C(=O)O[C@@H](c3ccccc3)[C@@H](c3ccccc3)N2[C@@H](c2ccc(O)cc2)[C@]12C(=O)Nc1ccc(C#CC3(O)CCCCCC3)cc12 | 0.366 (inactive) | 0.836 | -1.85 | -1.28 (inactive) | 0.526 (inactive) | 0.301 (inactive) |
| COCC(=C=CC[C@@H](O)c1ccccc1OCCO)C[C@@H](O)COCc1ccccc1 | -0.581 (inactive) | 0.262 | -2.84 | -4.38 (inactive) | -1.14 (inactive) | -0.978 (inactive) |
| CC(C)=CCCC(C)=CC(O)C1C=CC2C(=O)N(c3ccccc3)C(=O)C2N1Nc1ccc([N+](=O)[O-])cc1 (stereo not given) | 0.174 (inactive) | 0.817 | -0.0908 | -4.57 (inactive) | 0.458 (inactive) | -0.178 (inactive) |
| CN1C(=O)C2C=CC(C(O)COCc3ccccc3)N(Nc3ccccc3)C2C1=O (stereo not given) | -0.184 (inactive) | 0.311 | 0.872 | -2.91 (inactive) | 0.466 (inactive) | 0.764 (inactive) |
| COc1ccc([Si](C)(C)[C@@H]2[C@@H](CCO)O[C@]3(C(=O)N(Cc4ccccc4)c4ccc(N5C(=O)COc6ccccc65)cc43)[C@H]2C)cc1 | -0.234 (inactive) | 0.667 | -2.82 | -1.89 (inactive) | -1.26 (inactive) | -1.47 (inactive) |
| C=C(COC)C(=O)CC[C@H](OC(=O)c1ccccc1-c1ccccc1C(=O)O)c1ccc(CO)o1 | 1.28 (inactive) | 0.393 | 0.399 | -6.22 (inactive) | 0.44 (inactive) | -0.37 (inactive) |
| CCCCC(O)C1C=CC2C(=O)N(Cc3ccccc3)C(=O)C2N1n1cnnc1 (stereo not given) | 0.506 (inactive) | 0.856 | -1.33 | -1.62 (inactive) | 0.737 (inactive) | 0.0163 (inactive) |
| NC(=O)NCC#Cc1ccc2c(c1)[C@]1(C(=O)N2)[C@H](c2ccc(OCCO)cc2)N2[C@H](c3ccccc3)[C@H](c3ccccc3)OC(=O)[C@H]2[C@@H]1C(=O)N1CCN(c2ncccn2)CC1 | 0.0244 (inactive) | 0.353 | 0.149 | 0.314 (inactive) | 0.432 (inactive) | 1.09 (inactive) |
| Cc1ccc(C(C)CC(O)C2C=CC3C(=O)N(Cc4ccccc4)C(=O)C3N2n2cnnc2)o1 (stereo not given) | 0.831 (inactive) | 0.731 | -0.981 | -2.57 (inactive) | 0.0591 (inactive) | -0.208 (inactive) |
| COC(=O)c1ccc(OC)c(/C=C\CC(CCc2ccccc2)OC(C)=O)c1 (stereo not given) | -0.521 (inactive) | -0.187 | 0.522 | -1.15 (inactive) | 0.177 (inactive) | 0.453 (inactive) |
| CC(=O)NCCCC[C@@H]1NC(=O)[C@@H]2C[C@H](C(=O)NCCCC[N+](C)(C)C)[C@H](c3cccc(OCCO)c3)N2C1=O | 0.383 (inactive) | 0.446 | -0.102 | -2.25 (inactive) | -0.349 (inactive) | -0.317 (inactive) |
| COCCCNC(=O)[C@@]1(Cc2ccccc2N=[N+]=[N-])N=C(c2ccc(OCCCO)cc2)O[C@H]1c1ccccc1CN=[N+]=[N-] | 0.401 (inactive) | 0.763 | -2.23 | 0.427 (inactive) | -0.314 (inactive) | 0.446 (inactive) |
| COc1ccc([Si](C)(C)[C@@H]2[C@@H](CCO)O[C@]3(C(=O)N(Cc4ccc(N5C(=O)c6ccccc6Oc6ccccc65)cc4)c4ccccc43)[C@H]2C)cc1 | 0.89 (inactive) | 0.294 | -2.77 | -1.06 (inactive) | -0.42 (inactive) | -0.394 (inactive) |
| CC1C=C(CCCO)C=C(C(=O)OCCS(C)(=O)=O)C(C(=O)OCCS(C)(=O)=O)=CN1Cc1cccc(OC(F)(F)F)c1 (stereo not given) | 0.392 (inactive) | -0.0318 | -2.67 | -7.2 (inactive) | -0.0917 (inactive) | 0.397 (inactive) |
| COC(=O)[C@@]1(Cc2ccc(OC)cc2)[C@H]2c3cc(C(=O)N4CCCC4)n(CCc4ccc(O)c(OC)c4)c3C[C@H]2CN1C(=O)c1ccccc1 | 0.739 (inactive) | -0.506 | -0.37 | -4.35 (inactive) | 0.219 (inactive) | 0.0055 (inactive) |
| O=C1C2C=CC(C(O)c3cccc4ccccc34)N(Nc3ccccc3)C2C(=O)N1c1ccccc1 (stereo not given) | 0.179 (inactive) | 0.807 | -0.176 | -0.231 (inactive) | 0.107 (inactive) | -0.294 (inactive) |
| CCOC(=O)C[C@H]1[C@H](OC(=O)c2ccccc2-c2ccccc2)[C@@H](NC(=O)c2ccccc2)c2cc(OCCCO)ccc2N1C(=O)Cc1ccc(OC)cc1 | -0.231 (inactive) | -0.73 | -0.375 | -2.77 (inactive) | 0.237 (inactive) | 0.356 (inactive) |
| COC(=O)[C@]1(Cc2ccccc2CN=[N+]=[N-])N=C(c2ccc(OCCCO)cc2)O[C@@H]1c1ccccc1 | 0.0835 (inactive) | 0.534 | -2.17 | -4.62 (inactive) | -0.346 (inactive) | -0.91 (inactive) |
| COc1cccc(C[C@H]2C[C@@H](CO[Si](C(C)C)(C(C)C)C(C)C)N3C(=O)[C@]4(C(C)=O)O[C@]23[C@H]2C(=O)N(C)C(=O)[C@H]24)c1 | 0.0522 (inactive) | 0.459 | -0.281 | -3.12 (inactive) | 0.527 (inactive) | 0.139 (inactive) |
| COC(=O)[C@@]1(Cc2ccc(OC)cc2)[C@H]2c3cc(C(=O)N(C)C)n(Cc4cc(F)c(F)c(F)c4)c3C[C@H]2CN1C(=O)c1ccccc1 | 0.0306 (inactive) | 0.577 | -1.81 | -1.93 (inactive) | 0.102 (inactive) | -0.186 (inactive) |
| COC(=O)c1c(CC[C@@H](CO)NC(=O)N[C@@H](C)Cn2cc(C3(O)CCCC3)nn2)oc(C(C)=O)c1C(=O)OC | -0.0616 (inactive) | 0.407 | -2.04 | -1.93 (inactive) | 1.1 (inactive) | 0.929 (inactive) |
| C=CCNC(=O)[C@H]1[C@@H]2C(=O)O[C@@H](c3ccccc3)[C@@H](c3ccccc3)N2[C@@H](c2ccc(O)cc2)[C@]12C(=O)N(C(=O)OCCOC)c1ccc(C#CC3(O)CCCCCC3)cc12 | 1.44 (inactive) | 0.842 | 0.351 | -2.42 (inactive) | -0.213 (inactive) | 0.382 (inactive) |
